Set-up in all cases: scale not given: direction of the effect not stated beside the values
Assay [1] deals with Protein translocase subunit SecA (Escherichia coli (strain K12)) (UniProt P10408). Put plainly: Assay to Identify E. coli SecA ATPase Inhibitors. In kind it is functional. Conditions: 30 µM.
The target of assay [2] is T1, Ubiquitin-activating enzyme e1, putative (Leishmania donovani (strain BPK282A1)) (UniProt E9BSI1).
T1 sequence (whole entry): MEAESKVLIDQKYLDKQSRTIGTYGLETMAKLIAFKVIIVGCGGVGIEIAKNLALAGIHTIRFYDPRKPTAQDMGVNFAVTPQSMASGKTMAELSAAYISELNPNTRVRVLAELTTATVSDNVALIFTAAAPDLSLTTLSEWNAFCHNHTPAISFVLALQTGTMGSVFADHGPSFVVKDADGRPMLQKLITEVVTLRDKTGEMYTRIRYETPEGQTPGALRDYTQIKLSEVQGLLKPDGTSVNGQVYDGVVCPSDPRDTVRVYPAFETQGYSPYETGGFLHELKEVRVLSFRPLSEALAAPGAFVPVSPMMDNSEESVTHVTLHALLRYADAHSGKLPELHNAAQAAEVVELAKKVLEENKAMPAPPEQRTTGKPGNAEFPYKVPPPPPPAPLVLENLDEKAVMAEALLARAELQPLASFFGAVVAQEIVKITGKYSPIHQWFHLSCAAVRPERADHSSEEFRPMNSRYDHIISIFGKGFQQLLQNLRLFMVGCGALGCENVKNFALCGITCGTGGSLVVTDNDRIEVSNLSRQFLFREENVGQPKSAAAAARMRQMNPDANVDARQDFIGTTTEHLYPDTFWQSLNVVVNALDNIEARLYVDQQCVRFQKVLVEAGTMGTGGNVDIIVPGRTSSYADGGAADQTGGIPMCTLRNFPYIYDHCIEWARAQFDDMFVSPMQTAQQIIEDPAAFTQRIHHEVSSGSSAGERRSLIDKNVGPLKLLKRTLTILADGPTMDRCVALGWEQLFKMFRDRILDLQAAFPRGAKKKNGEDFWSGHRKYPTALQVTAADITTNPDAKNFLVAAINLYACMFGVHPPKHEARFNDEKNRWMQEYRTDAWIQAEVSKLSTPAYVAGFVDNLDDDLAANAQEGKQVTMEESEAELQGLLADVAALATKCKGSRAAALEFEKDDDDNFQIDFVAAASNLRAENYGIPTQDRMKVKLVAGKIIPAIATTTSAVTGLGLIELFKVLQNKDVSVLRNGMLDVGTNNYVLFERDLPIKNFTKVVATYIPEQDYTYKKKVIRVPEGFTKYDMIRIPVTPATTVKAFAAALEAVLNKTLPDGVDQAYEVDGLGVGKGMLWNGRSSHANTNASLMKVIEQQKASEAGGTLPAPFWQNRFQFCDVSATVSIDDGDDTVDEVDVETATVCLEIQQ
The assay is described as follows: Leishmania donovani Ubiquitin Activating Enzyme (LdE1). It is filed as functional. Conditions: 30 µM.

Assay [3] concerns the target AMP-activated protein kinase, AMPK (Homo sapiens) (UniProt P54646+O43741+P54619+Q9UGJ0+Q9Y478+Q13131+Q9UGI9). The assay is described as follows: AMP-dependent Kinase enzyme assay. An in vitro enzyme assay that detects ADP turnover that is directly proportional to AMPK activity. This uses naive AMPK that is activated during the assay with MK-8722. It is filed as functional. Conditions: 30 µM.

Assay [4] deals with Sialic acid-binding Ig-like lectin 9 (Homo sapiens) (UniProt Q9Y336). Put plainly: Hs-Siglec9 ALPHAscreen SOP 20170721. To be noted: 10 µM.
Sialic acid-binding Ig-like lectin 9 (Homo sapiens), sequence (Q9Y336 whole entry): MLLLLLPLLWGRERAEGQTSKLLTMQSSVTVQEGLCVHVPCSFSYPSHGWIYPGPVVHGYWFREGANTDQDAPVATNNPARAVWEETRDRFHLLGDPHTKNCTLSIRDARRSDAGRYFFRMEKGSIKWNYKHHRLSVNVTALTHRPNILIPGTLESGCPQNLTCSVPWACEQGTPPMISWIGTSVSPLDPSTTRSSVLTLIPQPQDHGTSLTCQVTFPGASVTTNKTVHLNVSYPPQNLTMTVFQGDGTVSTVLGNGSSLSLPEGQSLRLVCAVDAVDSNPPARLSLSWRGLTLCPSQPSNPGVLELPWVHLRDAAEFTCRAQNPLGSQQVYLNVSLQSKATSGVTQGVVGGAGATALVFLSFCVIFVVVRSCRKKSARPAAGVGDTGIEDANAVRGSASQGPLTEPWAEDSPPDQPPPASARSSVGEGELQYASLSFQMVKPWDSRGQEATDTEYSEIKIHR
Assay [5] relates to Trypanosoma cruzi. Put plainly: Trypanosoma cruzi phosphomannomutase and mannose-1-phosphate guanylyltransferase assay. It is filed as functional. To be noted: 10 µM.
Assay [6] deals with T2, Arginase-2, mitochondrial (Homo sapiens) (UniProt P78540).
T2 sequence (whole entry): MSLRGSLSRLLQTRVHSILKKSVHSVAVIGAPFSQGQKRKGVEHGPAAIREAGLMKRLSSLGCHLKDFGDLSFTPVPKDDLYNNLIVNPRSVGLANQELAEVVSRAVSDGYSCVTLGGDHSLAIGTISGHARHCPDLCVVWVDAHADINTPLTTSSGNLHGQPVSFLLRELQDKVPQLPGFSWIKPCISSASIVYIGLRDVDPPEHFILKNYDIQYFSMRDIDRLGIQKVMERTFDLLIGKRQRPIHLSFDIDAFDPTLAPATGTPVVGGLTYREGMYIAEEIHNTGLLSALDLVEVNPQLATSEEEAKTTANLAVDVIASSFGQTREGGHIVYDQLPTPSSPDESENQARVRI
Put plainly: in vitro enzyme assay to detect the production of urea directly proportional to the activity of Arginase II. Note: in the data most compounds retested in dose-response had high values. To be noted: 33.3 µM. In kind it is functional.

Assay [7] concerns the target T3, Proteasome subunit beta (Trypanosoma cruzi) (UniProt O96673).
T3 sequence (whole entry): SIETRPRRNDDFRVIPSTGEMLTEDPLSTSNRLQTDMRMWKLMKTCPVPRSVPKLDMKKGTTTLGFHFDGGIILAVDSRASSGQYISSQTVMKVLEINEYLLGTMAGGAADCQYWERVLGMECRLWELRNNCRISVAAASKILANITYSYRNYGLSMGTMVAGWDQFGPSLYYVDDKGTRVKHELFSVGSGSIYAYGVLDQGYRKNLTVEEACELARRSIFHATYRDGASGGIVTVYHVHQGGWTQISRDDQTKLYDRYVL
Put plainly: Trypanosoma cruzi proteasome chymotrypsin-like activity (TcProtChymo) assay. Note: in the data most compounds retested in dose-response had high values. In kind it is functional. To be noted: 9.37 µM.

The species named for assay [8] is Homo sapiens. Put plainly: To identify inhibition of the IFN signalling (Jak-Stat) pathway via expression of an eGFP reporter gene under the control of an IFN-stimulated response element (ISRE) containing MxA promoter. In kind it is functional. To be noted: 30 µM.
For assay [9], the target named is T4, Tyrosyl-tRNA synthetase, putative (Trypanosoma cruzi (strain CL Brener)) (UniProt Q4DSP6).
T4 sequence (whole entry): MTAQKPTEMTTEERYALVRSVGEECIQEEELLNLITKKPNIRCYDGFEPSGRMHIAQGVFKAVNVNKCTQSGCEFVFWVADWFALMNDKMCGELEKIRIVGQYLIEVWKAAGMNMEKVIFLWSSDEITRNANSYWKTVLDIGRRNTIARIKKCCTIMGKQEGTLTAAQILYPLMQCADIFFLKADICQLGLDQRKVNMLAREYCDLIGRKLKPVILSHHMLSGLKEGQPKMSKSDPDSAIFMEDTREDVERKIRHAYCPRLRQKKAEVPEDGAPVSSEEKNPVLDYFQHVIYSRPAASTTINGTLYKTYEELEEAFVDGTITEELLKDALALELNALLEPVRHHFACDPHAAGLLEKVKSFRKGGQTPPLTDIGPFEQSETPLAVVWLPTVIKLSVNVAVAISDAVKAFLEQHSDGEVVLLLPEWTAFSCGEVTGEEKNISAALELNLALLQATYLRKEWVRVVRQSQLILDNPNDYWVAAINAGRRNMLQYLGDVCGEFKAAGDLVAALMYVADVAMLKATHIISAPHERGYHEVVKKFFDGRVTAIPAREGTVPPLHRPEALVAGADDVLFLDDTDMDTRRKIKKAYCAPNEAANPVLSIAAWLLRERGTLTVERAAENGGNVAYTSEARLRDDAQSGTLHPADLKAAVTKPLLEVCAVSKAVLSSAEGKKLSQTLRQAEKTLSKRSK
The assay is described as follows: Trypanosoma cruzi tyrosyl tRNA synthetase (TcYRS) _High Tyrosine SOP. Note: in the data most compounds retested in dose-response had high values. To be noted: 30 µM. It is filed as functional.

Assay [10] addresses T4, Tyrosyl-tRNA synthetase, putative (Trypanosoma cruzi (strain CL Brener)). Put plainly: Trypanosoma cruzi tyrosyl tRNA synthetase (TcYRS) SOP. It is filed as functional. Conditions: 30 µM.
Assay [11] addresses Chromo domain-containing protein 1 (Saccharomyces cerevisiae (strain ATCC 204508 / S288c) (Baker's yeast)) (UniProt P32657). Put plainly: ScCHD-1 Enzyme Inhibition Assay. Note: in the data most compounds retested in dose-response had high values. It is filed as functional. To be noted: 30 µM.

For some of these results: Entries with a potency or affinity are not part of this list.

Chromo domain-containing protein 1 (Saccharomyces cerevisiae (strain ATCC 204508 / S288c) (Baker's yeast)), sequence (P32657 whole entry, the tested form may be a part): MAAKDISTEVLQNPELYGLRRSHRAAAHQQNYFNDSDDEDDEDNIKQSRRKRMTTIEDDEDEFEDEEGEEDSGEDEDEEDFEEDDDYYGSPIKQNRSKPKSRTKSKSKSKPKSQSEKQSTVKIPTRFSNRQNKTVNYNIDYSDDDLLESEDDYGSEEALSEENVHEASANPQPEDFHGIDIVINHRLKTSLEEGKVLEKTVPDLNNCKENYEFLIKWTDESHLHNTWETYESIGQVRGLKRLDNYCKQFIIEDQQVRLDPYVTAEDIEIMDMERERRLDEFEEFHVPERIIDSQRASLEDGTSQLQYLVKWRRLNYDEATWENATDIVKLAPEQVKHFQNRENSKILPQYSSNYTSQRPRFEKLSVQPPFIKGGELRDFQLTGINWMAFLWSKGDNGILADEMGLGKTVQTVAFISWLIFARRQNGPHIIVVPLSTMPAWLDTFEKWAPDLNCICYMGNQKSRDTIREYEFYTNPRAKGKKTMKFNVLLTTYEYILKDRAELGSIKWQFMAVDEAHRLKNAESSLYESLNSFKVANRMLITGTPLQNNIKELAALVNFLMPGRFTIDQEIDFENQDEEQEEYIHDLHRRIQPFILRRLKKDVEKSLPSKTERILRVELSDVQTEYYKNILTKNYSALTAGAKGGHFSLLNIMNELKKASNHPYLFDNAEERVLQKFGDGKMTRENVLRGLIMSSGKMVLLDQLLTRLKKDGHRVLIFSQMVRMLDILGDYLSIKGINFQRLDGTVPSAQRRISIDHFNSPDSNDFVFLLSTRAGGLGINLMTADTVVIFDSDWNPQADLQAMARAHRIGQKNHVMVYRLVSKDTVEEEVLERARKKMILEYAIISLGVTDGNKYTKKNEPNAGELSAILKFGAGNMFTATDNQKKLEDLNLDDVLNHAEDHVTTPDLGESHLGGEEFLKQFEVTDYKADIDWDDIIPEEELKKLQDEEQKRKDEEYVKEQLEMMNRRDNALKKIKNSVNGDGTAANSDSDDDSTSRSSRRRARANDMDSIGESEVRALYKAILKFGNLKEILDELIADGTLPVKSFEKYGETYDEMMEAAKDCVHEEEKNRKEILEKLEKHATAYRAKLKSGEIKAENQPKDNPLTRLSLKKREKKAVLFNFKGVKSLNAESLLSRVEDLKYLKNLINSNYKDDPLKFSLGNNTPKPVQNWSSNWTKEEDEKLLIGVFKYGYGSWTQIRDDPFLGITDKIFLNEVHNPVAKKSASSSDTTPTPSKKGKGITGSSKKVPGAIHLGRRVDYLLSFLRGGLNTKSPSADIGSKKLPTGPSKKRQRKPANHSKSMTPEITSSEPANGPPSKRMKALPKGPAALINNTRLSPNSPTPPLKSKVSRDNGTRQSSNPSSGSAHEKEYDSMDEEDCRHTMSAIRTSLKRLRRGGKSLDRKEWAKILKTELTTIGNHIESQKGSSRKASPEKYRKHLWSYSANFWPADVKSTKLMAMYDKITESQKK
Protein translocase subunit SecA (Escherichia coli (strain K12)), sequence (P10408 whole entry): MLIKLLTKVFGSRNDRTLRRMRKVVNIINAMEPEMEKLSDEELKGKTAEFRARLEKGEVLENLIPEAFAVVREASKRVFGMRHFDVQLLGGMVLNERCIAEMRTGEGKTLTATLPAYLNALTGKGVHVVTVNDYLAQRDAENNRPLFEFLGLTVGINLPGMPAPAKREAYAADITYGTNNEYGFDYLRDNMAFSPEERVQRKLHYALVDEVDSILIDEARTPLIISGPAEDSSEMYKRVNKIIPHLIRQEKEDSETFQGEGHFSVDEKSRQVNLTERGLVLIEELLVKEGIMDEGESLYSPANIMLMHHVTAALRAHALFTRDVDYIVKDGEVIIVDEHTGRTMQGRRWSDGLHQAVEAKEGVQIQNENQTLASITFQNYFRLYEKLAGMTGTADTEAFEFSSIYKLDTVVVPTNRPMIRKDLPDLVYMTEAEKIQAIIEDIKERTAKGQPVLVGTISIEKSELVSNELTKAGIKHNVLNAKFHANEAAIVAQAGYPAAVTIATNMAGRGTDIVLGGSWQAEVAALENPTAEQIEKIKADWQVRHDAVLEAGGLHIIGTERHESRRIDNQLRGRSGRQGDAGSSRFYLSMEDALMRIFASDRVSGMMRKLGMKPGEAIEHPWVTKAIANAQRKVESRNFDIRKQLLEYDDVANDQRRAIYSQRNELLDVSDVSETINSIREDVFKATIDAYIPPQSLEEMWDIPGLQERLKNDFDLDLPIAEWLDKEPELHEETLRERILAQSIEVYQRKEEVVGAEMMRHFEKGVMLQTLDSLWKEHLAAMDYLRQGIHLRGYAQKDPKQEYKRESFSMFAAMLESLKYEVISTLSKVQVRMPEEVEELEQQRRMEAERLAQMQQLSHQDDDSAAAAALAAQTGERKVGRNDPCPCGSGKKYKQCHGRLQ

As for `Cc1nccc(C(=O)N2CCCN(Cc3cnn(C(C)C)c3)CC2)n1`, the Percent Effect in [1] was -7.35%; in assay [2], -8.11%; in [3], 0.58%; in assay [4], 14.6%; in [5], -2.93%; in assay [6], -0.833%. Besides, the Percent Effect stood at 7.35% in assay [7]; 1.24% in assay [8]; 5.94% in [9]; 11% in assay [10]; 6.2% in assay [11].

For the molecule `CC(CCN1CCn2nc(CNC(=O)N(C)C)cc2C1)c1ccccc1` (stereo unspecified), the Percent Effect in assay [1] was -0.0552%; in assay [2], 5.41%; in assay [3] it was -1.77%; in assay [4] it was 16.6%; in assay [5] it was 4.25%; in assay [6], 8.1%. In addition, the Percent Effect in [7] was 6.9%; in assay [8] it was 16.3%; in [9], 6.88%; in assay [10], 19.5%; in assay [11], -3.46%.

`Cc1nn(C)c(N(C)C)c1CNCC(O)COc1ccc(F)cc1` (stereo unspecified): the Percent Effect in assay [1] was -3.9%; in assay [2], 2.74%; in [3], -7.44%; in [4], -8.06%; in assay [5], -1.57%; in assay [6], 0.909%. The Percent Effect in [7] is 12.2%; in assay [8] it was -14.5%; in [9], 4.3%; in assay [10], 12.5%; in assay [11], -3.3%.

Regarding `O=C(CCC1CCCO1)NCc1ccnc(-n2cccn2)c1` (stereo unspecified), the Percent Effect was -7.06% in assay [1]; 13.2% in assay [2]; 2.95% in [3]; -9.63% in [4]; -7.38% in assay [5]; -1.44% in assay [6]. The Percent Effect in [7] was 5.33%; in assay [8], 10.6%; in [9], 0.493%; in assay [10], 11.1%; in [11] it was -5.06%.

With `Cc1occc1C(=O)N1CCCC2(CCN(CCN3CCCC3)C2=O)C1` (stereo unspecified), the Percent Effect in assay [1] is -3.31%; in assay [2], -2.6%; in assay [3] it was -1.22%; in assay [4], 14.5%; in [5], 6.79%; in [6], -12.4%. For the same molecule, the Percent Effect was 7.82% in assay [7]; -2.84% in assay [8]; -11.8% in assay [9]; -11.1% in assay [10]; -0.372% in [11].

Turning to `O=C(CCn1cnnc1)N1CCCC(c2ncc[nH]2)C1` (stereo unspecified), the Percent Effect in assay [1] was 1.63%; in assay [2], 5.48%; in [3], 11.6%; in assay [4] it was 0.524%; in assay [5] it was -6.27%; in [6] it was 2.27%. Also, the Percent Effect in assay [7] is 8.52%; in assay [8] it was 6.13%; in assay [9], 3.23%; in assay [10] it was 12.5%; in assay [11] it was -7.06%.

With `CCOC(=O)CNC(=O)N1CCN(c2ncccn2)CC1`, the Percent Effect is -2.75% in assay [1]; 7.79% in assay [2]; -0.383% in assay [3]; 6.61% in assay [4]; 4.03% in [5]; -13.8% in [6]. Further, the Percent Effect in assay [7] was 9.65%; in assay [8], 14.3%; in assay [9] it was 5.38%; in [10] it was 13.6%; in [11], -4.38%.

Regarding `COc1ccccc1OCCN1CCCC(c2noc(C3CC3)n2)C1` (stereo unspecified), the Percent Effect in assay [1] was -3.76%; in assay [2], 0%; in assay [3], -2.32%; in assay [4], -0.399%; in assay [5], -2.24%; in [6] it was 3.12%. Also, the Percent Effect is 5.41% in assay [7]; -3.11% in assay [8]; 2.73% in assay [9]; 6.17% in assay [10]; -4.48% in assay [11].

For the molecule `O=C(NCCCN1CCOCC1)Nc1cnc2cc(Cl)ccc2c1O`, the Percent Effect in [1] was 0.589%; in [2], 17.6%; in assay [3], 9.55%; in [4] it was -8.53%; in assay [5], -3.16%; in assay [6], -5.34%. In addition, the Percent Effect is 12.8% in assay [7]; 31.9% in assay [8]; 0% in assay [9]; 1.3% in [10]; -6.01% in assay [11].

Regarding `O=C(c1cccs1)N1CCC(Cn2nc(-c3ccco3)ccc2=O)CC1`, the Percent Effect in assay [1] is 0.0559%; in assay [2], 6.76%; in [3], 15.8%; in assay [4] it was 0.867%; in assay [5] it was -6.92%; in [6] it was 3.02%. In addition, the Percent Effect worked out at 26.8% in assay [7]; 13.6% in assay [8]; 10.8% in assay [9]; 14.3% in assay [10]; 1.29% in [11].

Turning to `CCOCC1CN(Cc2ccoc2)Cc2nn(CC3CC3)cc21` (stereo unspecified), the Percent Effect in assay [1] is -7.41%; in [2], -2.7%; in assay [3], 4.81%; in assay [4], -1.13%; in [5], -3.52%; in assay [6], 0%. Moreover, the Percent Effect in assay [7] was 3.3%; in assay [8] it was 5.53%; in assay [9], -7.92%; in assay [10] it was 6.1%; in [11], 0.75%.

(Values after ChEMBL document CHEMBL3988442, “University of Dundee, Small-Polar-MMV Screening Library” (2021).)
